A selection: hits, their analogues and other compounds. The true share with any hit is near 19%.
HT1080-NT tox = kills 2HG-producing HT-1080-NT fibrosarcoma cells. actives 1.6% (n = 360,000). Potency, µM (doses to about 46.1 µM), inactives show at the highest dose activity, negative = less viability, hits mostly cytotoxic. AID 686970. HT-1080-NT fibrosarcoma viability, CellTiter-Glo ATP luminescence, 48 h;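 also: NT is the 2HG producing partner of a matched IDH1 knockdown line; 0% = DMSO-treated cells and -100% = media-only wells without cells; nearly all actives have a fitted effect of over 55% in size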
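Viability by CellTiter-Glo luminescence after 48 h compound exposure at 37C of HT-1080-NT cells (750/well, RPMI, 5% FBS). % activity scaled between DMSO wells and medium-only wells, then curve-fitted and categorized by curve class.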
KB-V1 cytotox = kills drug-selected multidrug resistant KB-V1 cells; KB-V1 MDR cells viability, CellTiter-Glo, 72 h; Potency, µM (doses to about 46.1 µM), most hits filed as cytotoxic; actives 3.4% (n = 400,000); also: nearly all actives have a fitted effect of over 60% in size
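Compound-treated KB-V1 multidrug-resistant cells, 72 h, 37 degrees C; viability by CellTiter-Glo. Fitted qHTS curves give the values.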
KB-3-1 cytotox = kills parental KB-3-1 adenocarcinoma cells | Potency, µM (series often up to 46.1 µM), most hits filed as cytotoxic | AID 1347075 | actives 1.4% (n = 400,000) | KB-3-1 viability, CellTiter-Glo ATP luminescence, 72 h; also: nearly all actives have a fitted effect of over 60% in size
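Cytotoxicity measured as CellTiter-Glo luminescence after 72 h at 37 C. Compound titrations were pinned onto drug-naive KB-3-1 parental adenocarcinoma cells grown in DMEM with 10% FBS, and normalized data fitted to concentration-response curves.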
HT1080 IDH1KD tx = toxicity to HT-1080 IDH1 knockdown cells (counter line) | AID 686971 | Potency, µM (highest dose often 46.1 µM), without a hit: at the top dose activity, negative = toxicity, usual class: cytotoxic | actives 2% (n = 360,000) | HT-1080 IDH1 knockdown viability, ATP luminescence, 48 h;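 also: 0% = DMSO wells and -100% = cell-free medium wells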
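Assay cells: HT-1080 with IDH1 knockdown, 750 per well, RPMI/5% FBS. Exposure: 48 h at 37 °C following 2 h pre-incubation. Read: CellTiter-Glo luminescence; fitted concentration-response, curve class assigned.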
DT40 TDP1 CPT = growth inhibition of DT40 Tdp1-/-;hTDP1 cells with camptothecin (screen for TDP1 inhibitors). chicken DT40 Tdp1-/-;hTDP1 cells + 20 nM CPT, ATP luminescence, 48 h. Potency, µM (titrated, usually from 46.2 µM), inactives show at the highest dose activity change, negative = growth inhibition, hits mostly inhibitors. actives 12% (n = 420,000). AID 686979; also: nearly all actives have a fitted effect of over 55% in size
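Chicken DT40 Tdp1-/- cells stably complemented with human TDP1 were seeded at 400 cells/well in medium containing 20 nM camptothecin, exposed to pin-transferred compounds, and grown at 37 °C for at least 48 hr. Viability was read as ATP luminescence.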
TDP1 cell noCPT = qHTS for Inhibitors of human tyrosyl-DNA phosphodiesterase 1 (TDP1): qHTS in cells in absence of CPT; DT40 Tdp1-/- hTDP1 cells, no CPT, ATP luminescence, 48 h; Potency, µM (doses to about 46.2 µM), inactives show top-dose activity change, negative = growth inhibition, hits mostly inhibitors; actives 15% (n = 420,000); also: nearly all actives have a fitted effect of over 55% in size
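Camptothecin absent (DMSO only). Human TDP1-complemented DT40 knockout cells, 400 cells/well, 37 °C for minimum 48 hr; ATP measured via CellTiter-Glo, 30 min dark incubation, luminescence.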
* hit, by the source's call; i = inactive; u = inconclusive; x = no result shown. Calls follow the shape of the dose curve; as a rule, active = well fitted curve in the direction sought with a large enough effect; inconclusive = small, poorly fitted or top-dose-only effect, or another doubt; inactive = no such curve, though single readings can be large; an effect the other way counts as inactive or inconclusive. Unless noted, % is scaled to controls: 0 for no effect and ±100 for the full control effect; potency is read from the fitted curve at half-maximal effect.

SMILES	HT1080-NT tox	KB-V1 cytotox	KB-3-1 cytotox	HT1080 IDH1KD tx	DT40 TDP1 CPT	TDP1 cell noCPT
CCN(CC)CCN1c2ccccc2Sc2ccccc21	-8.6%	i	i	6.2%	u	u
O=C(c1ccc(NS(=O)(=O)/C=C/c2ccccc2)cc1)N1CCCCC1	u	i	i	u	u	11.6µM*
Nc1ccc2cccnc2c1	x	u	u	x	u	-28.6%
COc1ccc(/C=C/c2cc[n+](C(=O)Cc3ccccc3)cc2)cc1	u	i	u	u	3.26µM*	2.31µM*
CCOc1ccc2nc(N3CCC(C(=O)N4CCN(c5ccccn5)CC4)CC3)sc2c1	-16.9%	i	u	-15.4%	5.8µM*	6.51µM*
O=S(=O)(c1ccccc1)c1cnc(-c2cccnc2)nc1-c1ccc(Cl)c(Cl)c1	6.1%	6.51µM*	i	0.5%	u	-22.9%
Cc1cccc(NC(=O)C(Cc2ccccc2)N2Cc3ccccc3C2=O)c1C (stereo not given)	x	x	x	x	u	-5.8%
COc1cc(CNc2ncnc3c2ncn3[C@H]2CN(Cc3ccccc3)C[C@@H](COC(C)=O)O2)cc(OC)c1OC	18.0%	i	i	-2.7%	u	16.4µM*
Cc1oc(-c2ccccc2F)nc1CSCC(=O)N1CCN(c2ccccc2)CC1	x	u	u	x	20.6µM*	9.2µM*
CCCN1C(=O)C(O)(c2c(C)[nH]c3ccccc23)c2ccccc21 (stereo not given)	2.9%	i	i	-4.9%	5.17µM*	5.17µM*
C=CCc1c(C)nc2nc(SCC(=O)Nc3cccc(Cl)c3)nn2c1C	x	x	x	x	20.6µM*	-92.0%
CC1CCN(CC2CCN(C(=O)Nc3ccc(Br)cc3F)CC2)CC1	x	i	i	x	-9.5%	-18.1%
O=C(C[C@H]1C/C=C\CC[C@@H](Cc2ccc(F)cc2)C(=O)O[C@@H](c2ccccc2)CNC1=O)N[C@@H](CO)Cc1ccccc1	7.6%	i	i	4.2%	-20.2%	-18.0%
Cc1ccc(NC(=O)N2C3CCCC2CC(NC(=O)C2CC2)C3)cc1 (stereo not given)	18.5%	i	i	10.0%	2.1%	-14.8%
C(=N\n1cnnc1)/c1cccc2ccccc12	-0.7%	10.3µM*	u	-1.6%	6.9%	-6.8%
Nc1ncnc2c1ncn2[C@@H]1O[C@H](C(=O)NC2CC2)[C@@H](O)[C@H]1O	x	x	x	x	-5.5%	3.8%
Cc1c(CC(=O)N[C@@H](C)C(=O)O)c(=O)oc2cc3oc4c(c3cc12)CCCC4	11.2%	i	i	11.9%	-21.4%	19.8%
CC(=O)Nc1ccccc1-c1nc2ccccc2n(CC(=O)c2ccc(C)c(C)c2)c1=O	x	i	i	x	20.6µM*	u
COc1ccc(Cl)cc1NC(=O)C(C)Sc1n[nH]c(N)n1 (stereo not given)	0.2%	i	i	-3.2%	-20.6%	u
CC1CCCC(C)N1C(=O)COC(=O)c1ccc(Br)o1 (stereo not given)	0.5%	i	i	1.6%	3.3%	5.4%
COCCNC(=O)c1[nH]c2cc(C)ccc2c1Sc1ccc(Cl)cc1	x	i	i	x	-0.3%	-10.0%
CCCN(C(=O)c1cc2c(s1)-c1c(C)cccc1OC2)c1ccc(OCC)cc1	x	i	i	x	5.17µM*	5.17µM*
Cn1nc(C(=O)Nc2nc3ccccc3[nH]2)ccc1=O	-2.4%	i	i	9.0%	-10.6%	-14.2%
CNC(=S)N1CCN(c2ccc(Cl)c(Cl)c2)CC1	-17.8%	u	i	-20.9%	23.1µM*	16.4µM*
Cc1ccc2c(c1)=N/C(=N\c1[nH]c(O)c3ccccc13)N=2	23.1µM*	u	u	u	4.11µM*	3.66µM*
SMILES	HT1080-NT tox	KB-V1 cytotox	KB-3-1 cytotox	HT1080 IDH1KD tx	DT40 TDP1 CPT	TDP1 cell noCPT
COc1cccc(NC(=O)Cc2cccs2)c1	12.4%	u	i	8.9%	4.7%	-8.5%
Cc1cc(/C=C(\C#N)C(=O)Nc2ccccc2)c(C)n1-c1ccc2c(c1)OCO2	u	u	i	u	u	16.4µM*
CCOC(=O)C[C@H]1c2cc(F)ccc2S(=O)(=O)N1c1ccccc1	-0.1%	u	i	-0.2%	u	u
COc1ccc(Cn2nc(-c3ccccc3)c(N3CCCCC3)cc2=O)cc1	u	u	i	u	u	11.6µM*
O=C(CSc1n[nH]c(-c2ccccc2)n1)NCCCc1ccccc1	x	i	i	x	u	20.6µM*
CCNc1ncc2nc(-c3ccc(F)cc3)c(=O)n(CCOC)c2n1	x	x	x	x	-21.6%	-2.8%
Cc1cccc(NC(=O)CNC(=O)Cn2ncc(Cl)c(Cl)c2=O)c1C	25.9µM*	u	u	7.31µM*	11.6µM*	9.2µM*
COc1ccccc1CNC(=O)CSc1nc2nc(C)c(Cc3ccccc3C)c(C)n2n1	x	u	u	x	14.6µM*	5.17µM*
COc1ccc(/C=C2\C(=O)N(c3c(Cl)cc(Cl)cc3Cl)N=C2NC(=O)c2cccc([N+](=O)[O-])c2)cc1	0.7%	u	u	10.3%	18.4µM*	u
Cc1cc(=O)c2c(o1)C(=O)c1occc1C2=O	-0.7%	i	i	-2.4%	18.4µM*	14.6µM*
O=C(CSc1nc2ccccc2s1)N1CCN(C(=O)c2ccco2)CC1	-15.6%	i	i	-4.7%	-28.0%	u
c1ccc(-c2ccc3[nH]ccc3c2)cc1	12.0%	i	i	5.4%	u	u
CO[C@H]1C[C@@H]2CC[C@@H](C)[C@@](O)(O2)C(=O)C(=O)N2CCCC[C@H]2C(=O)O[C@H]([C@H](C)C[C@@H]2CC[C@@H](O)[C@H](OC)C2)CC(=O)[C@H](C)/C=C(\C)[C@@H](O)[C@@H](OC)C(=O)[C@H](C)C[C@H](C)/C=C/C=C/C=C/1C	x	i	u	x	4.47µM*	u
CC(C)CN(C(=O)COC(=O)c1cc2ccccc2cc1O)c1c(N)n(Cc2ccccc2)c(=O)[nH]c1=O	u	i	i	-15.1%	u	u
O=P(COc1ccccc1)(c1ccccc1)c1ccccc1	-4.4%	14.6µM*	i	3.3%	-29.9%	-26.6%
CC(C)c1cnc2c(c1SCC(=O)O)c(=O)n(C)c(=O)n2C	x	x	x	x	0.6%	6.3%
Cc1cccc(NC(=O)CN2C(=O)CC(c3ccccc3)Sc3ccccc32)c1 (stereo not given)	x	u	i	x	x	x
COC(=O)C1=C(C)NC(C)=C(C(=O)OC)C1c1cc2cc(C)ccc2[nH]c1=O	6.4%	i	i	6.2%	-19.0%	-25.2%
Cc1cc2nc(-c3ccc(C#N)cc3)c(Cc3ccsc3)n2c(C)c1Br	-27.0%	u	i	u	16.4µM*	16.4µM*
Cc1ccc(C(C(=O)NC2CCCCC2)N(Cc2ccco2)C(=O)Cc2c[nH]c3ccccc23)o1 (stereo not given)	-15.6%	10.3µM*	i	-19.4%	u	u
COc1ccc([C@@H]2C[C@H]3[C@@H](CN2S(=O)(=O)c2ccccc2)C(=O)C[C@@H](c2ccc(OC)cc2)N3S(=O)(=O)c2ccccc2)cc1	7.7%	i	i	0.1%	-15.4%	3.2%

Source: PubChem BioAssay (National Center for Advancing Translational Sciences (NCATS))
